Hits are enriched below; roughly 3.6% of the tested compounds scored in any of these assays.
FBPA Giardia inh: inhibitors of Giardia lamblia fructose-1,6-bisphosphate aldolase | A8B2U2 | purified Giardia FBPA | Potency, µM (top dose mostly 59.6 µM), for the others: top-dose activity, negative = inhibition, actives largely listed as inhibitors | hit rate 0.71% among 290,000 | AID 2451; also: nearly all actives have a fitted effect of over 55% in size
Target sequence (A8B2U2 whole entry, looked up): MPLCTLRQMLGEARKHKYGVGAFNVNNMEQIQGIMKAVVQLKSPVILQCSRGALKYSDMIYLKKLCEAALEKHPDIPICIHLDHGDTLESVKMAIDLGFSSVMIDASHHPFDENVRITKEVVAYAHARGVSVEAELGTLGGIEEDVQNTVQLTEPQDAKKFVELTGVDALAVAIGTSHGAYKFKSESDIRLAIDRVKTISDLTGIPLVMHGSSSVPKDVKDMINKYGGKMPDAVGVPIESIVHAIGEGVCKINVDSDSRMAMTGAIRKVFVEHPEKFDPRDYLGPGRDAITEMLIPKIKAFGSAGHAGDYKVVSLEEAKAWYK
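Giardia FBPA (40 nM reagent) was preincubated 10 min at RT with compound (up to 57.5 uM final), then substrate plus GAPDH/TPI/NAD/arsenate coupling system with diaphorase/resazurin was added; resorufin fluorescence (525/598 nm) was read after 20 min.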
Sm TGR inh: inhibitors of Schistosoma mansoni thioredoxin glutathione reductase; Q962Y6; purified TGR, DTNB reduction, TNB absorbance 405 nm; Potency, µM (series often up to 114 µM), inactives show top-dose activity change, negative = inhibition, actives largely listed as inhibitors; hit rate 3% among 360,000; AID 485364; also: nearly all actives have a fitted effect of over 60% in size
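TGR 20 nM + NADPH 100 uM (dispensed conc.), cpd preinc 15 min RT; start with NADPH (500 uM addition) then DTNB (15 mM addition). Kinetic TNB absorbance, 405 nm filter. Four-parameter Hill fit across titration.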
AmpC inh detg: inhibitors of E. coli AmpC beta-lactamase with detergent; P00811; AmpC hydrolysis of nitrocefin, absorbance 480 nm, 0.01% Triton; Potency, µM (series often up to 114 µM), without a hit: at the top dose activity change, negative = inhibition, most hits filed as inhibitors; hit rate 0.041% among 370,000;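 also: 0% = no-compound wells and -100% = no-enzyme wells; nearly all actives have a fitted effect of over 25% in size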
Target sequence (P00811 whole entry, looked up): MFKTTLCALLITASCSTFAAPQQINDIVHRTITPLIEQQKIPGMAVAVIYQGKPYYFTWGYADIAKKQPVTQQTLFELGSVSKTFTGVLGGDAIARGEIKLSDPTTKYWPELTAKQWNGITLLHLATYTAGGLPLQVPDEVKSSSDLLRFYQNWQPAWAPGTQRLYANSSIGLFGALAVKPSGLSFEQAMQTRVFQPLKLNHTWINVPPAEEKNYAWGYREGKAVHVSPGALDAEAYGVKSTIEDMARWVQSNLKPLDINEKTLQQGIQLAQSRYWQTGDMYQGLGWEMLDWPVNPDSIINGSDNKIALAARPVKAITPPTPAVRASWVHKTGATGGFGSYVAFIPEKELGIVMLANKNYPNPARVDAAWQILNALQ
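AmpC (5.3 nM in the dispensed reagent) in 20 mM phosphate pH 7.0 with 0.01% (detergent screen) or 0.0001% Triton X-100 was preincubated with compounds for 15 min at room temperature. Nitrocefin was then added from an 800 uM solution, and hydrolysis was followed at 480 nm.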
AmpC no deterg: AmpC beta-lactamase inhibition without detergent. P00811. AmpC nitrocefin hydrolysis, absorbance 480 nm, 0.0001% Triton. Potency, µM (top dose mostly 57.1 µM), for inactives: top-dose activity change, negative = inhibition, most hits filed as inhibitors. hit rate 0.52% among 330,000. AID 485341;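 also: plate controls were no compound for no effect and no enzyme for full effect; nearly all actives have a fitted effect of over 20% in size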
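20 mM phosphate pH 7.0 + 0.01% (detergent screen) or 0.0001% Triton X-100; 5.3 nM AmpC reagent; cpd preinc 15 min RT; nitrocefin (800 uM stock) to start; A480 q20 s × 4 min; Activity was normalised to no-enzyme and no-compound control wells.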
Active calls of the source: *; [ ] = remark or other dose. Calls follow the shape of the dose curve; as a rule, active = well fitted curve in the direction sought with a large enough effect; inconclusive = small, poorly fitted or top-dose-only effect, or another doubt; inactive = no such curve, though single readings can be large; an effect the other way counts as inactive or inconclusive. Unless noted, % is scaled to controls: 0 for no effect and ±100 for the full control effect; potency is read from the fitted curve at half-maximal effect.

CC1=C(C#N)c2nc(N)c(C#N)c(C)c2/C1=C\c1ccc(-c2ccccc2C(=O)O)o1 was read as FBPA Giardia inh inconclusive, Sm TGR inh 25.1µM*, AmpC inh detg 3.4% and AmpC no deterg -53.0%.
O=C(NCc1ccco1)C1c2ccccc2Oc2ccccc21 was read as FBPA Giardia inh -6.5%, Sm TGR inh 39.8µM*, AmpC inh detg -5.4% and AmpC no deterg -28.4%.
`COc1cccc(-c2nc(CS(=O)(=O)CC(=O)NCc3cccc(Cl)c3)c(C)o2)c1` gave Sm TGR inh inconclusive and AmpC inh detg 1.6%.
`Cc1cc(C)nc(NC(=O)c2ccc(Br)cc2)n1` gave FBPA Giardia inh -0.5%, Sm TGR inh 11.0%, AmpC inh detg 4.9% and AmpC no deterg -9.0%.
CC1(C)Cc2c(C#N)c(OCC(=O)c3ccc(Cl)cc3)nc(-c3ccoc3)c2CO1 was read as FBPA Giardia inh -0.1%, Sm TGR inh 39.8µM*, AmpC inh detg inconclusive and AmpC no deterg -15.3%.
`COc1ccc(CCNC(=O)c2oc(=O)c3ccccc3c2-c2ccccc2)cc1OC` gave Sm TGR inh 10.5% and AmpC inh detg -0.9%.
`COc1ccc(C)cc1N(CC(=O)NCCSCc1ccco1)S(=O)(=O)c1ccc(C)cc1` gave FBPA Giardia inh 1.4%, Sm TGR inh 31.6µM*, AmpC inh detg 3.0% and AmpC no deterg 3.2%.
CCOc1ccc(-c2nnc(SCC(=O)Nc3cc(C)ccc3OC)o2)cc1 was read as Sm TGR inh 11.2µM* and AmpC inh detg 26.7%.
For CCOC(=O)/C(=C/c1ccc(OC(=O)c2ccncc2)cc1)C(C)=O the results were FBPA Giardia inh 4.6%, Sm TGR inh inconclusive, AmpC inh detg -4.3% and AmpC no deterg 3.5%.
Cc1ccc(/C=C2/NC(=O)N(Cc3ccccc3F)C2=O)o1 was read as FBPA Giardia inh inconclusive, Sm TGR inh inconclusive, AmpC inh detg -10.3% and AmpC no deterg -58.0%.
Screening CN(CC(=O)Nc1ccc(Cl)c(C(F)(F)F)c1)C(=O)c1cn2ccccc2n1 returned Sm TGR inh 0.6%, AmpC inh detg -5.9% and AmpC no deterg 35.5µM*.
`CSCCC(NC(=O)c1ccccc1)C(=O)NCCCn1nc(C)cc1C` (stereo not given) gave Sm TGR inh 1.1%, AmpC inh detg 5.7% and AmpC no deterg 24.4%.
`Cc1ccc(C)c(N(C)C(=O)CCNC(=O)Cn2cnc3ccccc3c2=O)c1` gave Sm TGR inh -7.3% and AmpC inh detg 3.9%.
O=C(O)CN1C(=O)/C(=C/c2ccc(N3CCCCC3)o2)SC1=S was read as FBPA Giardia inh inconclusive, Sm TGR inh 2.82µM*, AmpC inh detg 1.3% and AmpC no deterg -31.1%.
COc1ccc(-c2nn(CCC#N)cc2C(=O)NCc2ccccc2)cc1 was read as FBPA Giardia inh 3.3%, Sm TGR inh 6.2%, AmpC inh detg -10.8% and AmpC no deterg 4.1%.
`Cn1c(C(=O)NCc2ccc(F)cc2)cc2cc(S(=O)(=O)N3CCCCC3)ccc21` gave Sm TGR inh 8.2% and AmpC inh detg 10.7%.
O=C(O)CC1(CC(=O)N2CCC(C(=O)O)CC2)CCCC1 was read as FBPA Giardia inh 7.6%, Sm TGR inh -27.5%, AmpC inh detg 44.7µM* and AmpC no deterg -52.7%.
O=c1oc2ccccc2c2oc3cc(O)c(O)cc3c12 was read as FBPA Giardia inh inconclusive, Sm TGR inh 0.0%, AmpC inh detg -1.0% and AmpC no deterg 14.1µM*.
CCSc1nnc(-c2cccnc2)n1Cc1ccco1 was read as FBPA Giardia inh 0.0%, Sm TGR inh 35.5µM*, AmpC inh detg -9.0% and AmpC no deterg -18.6%.
`Cc1ccc(-c2csc(NC(=O)C3CSC4(C)CCC(=O)N34)n2)cc1` (stereo not given) gave Sm TGR inh 56.2µM*, AmpC inh detg -3.8% and AmpC no deterg -13.6%.
`COc1cc(C(F)(F)F)ccc1C(=O)NCCc1ccco1` gave FBPA Giardia inh 5.6%, Sm TGR inh -31.3%, AmpC inh detg -2.6% and AmpC no deterg 14.1%.
Screening COc1cc([N+](=O)[O-])ccc1N1C(=O)C2C3C=CC(C4CC34)C2C1=O (stereo not given) returned FBPA Giardia inh 2.2%, Sm TGR inh 44.7µM*, AmpC inh detg 0.4% and AmpC no deterg -4.0%.
`N#Cc1c(N2CCSCC2)nsc1-c1ccccc1Cl` gave FBPA Giardia inh -0.5%, Sm TGR inh -8.0%, AmpC inh detg -0.7% and AmpC no deterg -34.4%.
Screening CCc1nn(CC(=O)Nc2ccc(Br)c(C)c2)c(=N)s1 returned FBPA Giardia inh -4.0%, Sm TGR inh 4.7%, AmpC inh detg -2.1% and AmpC no deterg -7.2%[2.29 µM].
For C/C=C\C=C\C(=O)N1CC2(CC(c3cccc(NC(=O)COc4ccc(Cl)cc4)c3)=NO2)C[C@H]1C(N)=O (stereo not given in full) the results were FBPA Giardia inh -11.0%, Sm TGR inh 7.08µM*, AmpC inh detg -3.5% and AmpC no deterg 163.7%.
Cc1c(C(=O)O)cccc1-c1ccc(/C=C2/NC(=O)N(c3ccccc3)C2=O)o1 was read as FBPA Giardia inh -13.1%, Sm TGR inh -26.6%, AmpC inh detg 6.4% and AmpC no deterg -11.9%.
Cc1ccc(NC(=S)NCCSc2ccc(Cl)cc2)cc1 was read as FBPA Giardia inh -6.3%, Sm TGR inh -15.6%, AmpC inh detg -4.1% and AmpC no deterg -36.3%.
`CS(=O)(=O)N1CCc2cc(C(=O)NCc3ccccc3)ccc21` gave Sm TGR inh 5.9% and AmpC inh detg 23.1%.
For O=C(N/N=C/c1ccc(O)c(O)c1)c1cccc(S(=O)(=O)N2CCCCC2)c1 the results were FBPA Giardia inh -17.4%, Sm TGR inh -14.5%, AmpC inh detg 3.6% and AmpC no deterg 14.1µM*.
Screening CC1(C)Cc2c(C#N)c(NCCO)nc(-c3ccco3)c2CO1 returned FBPA Giardia inh 0.1%, Sm TGR inh 3.55µM*, AmpC inh detg 5.1% and AmpC no deterg 19.9%.
C=CCNc1nnc(-c2ccncc2)s1 was read as FBPA Giardia inh -6.9%, Sm TGR inh 0.0%, AmpC inh detg inconclusive and AmpC no deterg -10.3%.
`CCOc1ccc(C(C)=O)cc1COC(=O)c1ccccc1C(=O)N(C)Cc1ccccc1` gave Sm TGR inh 20µM*, AmpC inh detg -14.6% and AmpC no deterg 79.2%.
CC(C)C[C@H](NC(=O)N1CCn2c1nc1ccccc12)C(=O)N[C@@H](C(=O)O)c1ccccc1 was read as FBPA Giardia inh -7.1%, Sm TGR inh 6.0%, AmpC inh detg -2.6% and AmpC no deterg -20.2%.
